In all, about 340,000 compounds went through this assay and about 3,300 (0.97%) were called active. About 9% were inconclusive and are not listed. Calls come from the whole dose curve; as a rule, active = well fitted inhibition curve with a large enough effect; inconclusive = small, poorly fitted or top-dose-only effect, or effect the other way; inactive = flat fitted curve, though single readings scatter. Some of the results follow.
Assay: qHTS Assay for Modulators of miRNAs and/or Inhibitors of miR-21; note: nearly all actives have a fitted effect of over 55% in size
Conditions: HeLa miR-21-FLuc reporter, luciferase luminescence, 48 h; actives lower the signal
Method in brief: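 HeLa miR-21-FLuc reporter line, endogenous miR-21; 2000 cells/well in DMEM/10% FBS; compound titration up to ~40uM final, 48 h, 37 degree Celsius; luciferase detection reagent, 15 min lysis, CCD luminescence.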
Potency is the fitted concentration of half-maximal effect.

Potency, active:
Cc1cccc(CCNc2nc3ccc(C)cc3n3cnnc23)c1 16.5 µM
N=c1cc(C2(O)CCCCC2)n2c(nc3ccccc32)s1 0.185 µM
O=C(CSc1nnc(-c2ccc(C(F)(F)F)cn2)o1)Nc1cccc(Cl)c1 4.14 µM
CCSc1ccccc1C(=O)Nc1ccc(-c2nc3ccccc3s2)c(O)c1 3.69 µM
Cc1cc(C)n2cc(CSc3nc4ccccc4s3)nc2n1 4.65 µM
Cc1ccnc(SCC(=O)N2CCc3ccccc32)n1 7.36 µM
COc1ccc(-c2cc3ccc(OCC(C)=O)cc3oc2=O)cc1OC 3.69 µM
CN(C)/C=C/C(=O)c1cnc(-c2ccccc2Cl)s1 18.5 µM
Cc1cc(N/C=C/C(=O)c2ccccc2)ccc1Br 0.369 µM
COc1cc(Cl)ccc1OCc1cc(C(=O)N(C)CC2CCCCO2)no1 (centres undefined) 10.4 µM
O=C(Nc1cc2c(cc1Cl)OCCCO2)c1ccc(F)cc1 3.69 µM
CCOC(=O)N/N=C1\CCc2ccccc21 11.7 µM
CCCNc1ccc(C(=O)OCC)cc1[N+](=O)[O-] 16.5 µM
CCOC(=O)c1c(C)[nH]c(N=Nc2ccccc2)c1C 7.36 µM
N/C(Cc1cccc2ccccc12)=N\OC(=O)Cc1cccs1 11.7 µM
CCc1ccc(O)c(-c2cc(C(=O)Nc3cccnc3)[nH]n2)c1 2.33 µM
COC(=O)c1ccc(NN=Nc2ccc(C)cc2)cc1 2.07 µM
COC(=O)c1cc2c(ccn2-c2ccc(F)cc2)n1Cc1ccc(OC(C)=O)cc1 18.5 µM
CC(C)(C)C(=O)Nc1ccc(C(=O)OC2CCCCC2)cc1 0.927 µM
NC(=O)c1ccccc1N/C=C/C(=O)c1cccs1 0.521 µM
COc1cc(C)ccc1OCCCOc1ccccc1Br 14.7 µM
COC(=O)N/N=C\c1c(C)nn(-c2ccccc2)c1Cl 7.36 µM
Cc1ccccc1-c1nnc(SCC(=O)N(C)c2ccccc2)o1 16.5 µM
O=C(NCCCn1ccnc1)c1cc(-c2cccs2)on1 14.7 µM
Clc1ccccc1OCCn1nnc2ccccc21 13.1 µM
Cc1ccc(SC[C@H](CC(C)C)N2CCN(C)CCC2=O)cc1 10.4 µM
Cc1ccccc1OCc1nc2ccccc2c(=O)n1/N=C/c1ccco1 10.4 µM
CC(=O)c1ccc(NC(=O)/C(Cl)=C/c2ccccc2)cc1 5.21 µM
O=S(=O)(Nc1ccc(-c2nc3cccnc3s2)cc1)c1cc(F)ccc1F 16.5 µM
N#Cc1c(NC(=O)C2CC2)sc2c1CCCCC2 8.26 µM
COc1ccccc1-c1cc(C(=O)NC2CCCC2)no1 14.7 µM
Cc1ccc(NC(=O)COc2ccc(Br)cc2C)cc1 9.27 µM
Cc1cc(C)cc(N(CC(=O)Nc2ccc(-c3nc4ccc(C)cc4s3)cc2)S(C)(=O)=O)c1 3.29 µM
O=c1oc2ccccc2cc1-c1ccccc1 16.5 µM
O=C(Nc1cccc(F)c1)Nc1ccc2c(c1)CCC2 0.736 µM
Cc1csc2nc(CSc3nc4ccccc4o3)c(Br)n12 4.65 µM
C=CCN=c1scc(C)n1/N=C/c1ccc(O)c(O)c1 11.7 µM
CCS(=O)(=O)N1Cc2ccccc2CC1C(=O)Nc1nc2ccc(F)cc2s1 (centres undefined) 4.65 µM
C=CCN(C(=O)c1oc2c(Cl)cc(C)cc2c1C)C1CCS(=O)(=O)C1 (centres undefined) 10.4 µM
Cc1cccc(NC(=O)CCCc2ccccc2)c1 7.36 µM
O=C(O)c1ccc(-c2nnc(-c3ccccc3)o2)cc1 0.329 µM
COc1ccc(-c2nnc(SCC(=O)c3ccc[nH]3)n2-c2ccccc2)cc1 13.1 µM
Clc1ccc2c(c1)C1OCCC1C(c1ccco1)N2 (centres undefined) 6.56 µM
O=C(NC1CCCC1)c1cc(-c2cccc(Cl)c2)on1 4.65 µM
C#Cc1cccc(NC(=O)c2ccc(Cl)cc2Cl)c1 1.17 µM
O=[N+]([O-])c1cccc2ccc(/C=C/c3ccc(F)cc3)nc12 7.36 µM
COc1ccc(-c2noc(-c3cc(C(C)C)[nH]n3)n2)cc1 3.29 µM
COc1ccc(-c2nc3c4ccccc4ccn3c2CN2CCOCC2)cc1OC 6.56 µM
COc1ccc(CCn2nc(C)c([N+](=O)[O-])c2C)cc1 4.14 µM
CCc1ccc(OCc2ccc(C(=O)OC)o2)cc1 5.21 µM
COC(=O)c1ccc(COc2ccc3c(c2)CCC3)o1 5.21 µM
CN(C)c1ccc(N=Nc2cccc(F)c2)cc1 2.07 µM
Nc1nc(-c2ccc(Cl)cc2)nnc1-c1ccc(Br)cc1 2.07 µM
C=CCNc1ncnc2c1cnn2-c1ccc(Cl)cc1 0.329 µM
Clc1ccc(-c2csc(N3CCOCC3)n2)cc1 3.29 µM
CCCCn1cnc2c(oc3ccccc32)c1=O 13.1 µM
C/C(=N\Nc1ccc([N+](=O)[O-])cc1)c1ccco1 3.69 µM
O=c1cc(-c2ccc(O)cc2)oc2ccccc12 7.36 µM
O=C(Nc1ncc(Cc2cccc(Cl)c2)s1)C1CCCO1 (centres undefined) 7.36 µM
O=C(N/N=C/C(Cl)=C\c1ccccc1)c1ccco1 3.69 µM
COc1cc(OC)cc(C(=O)O/N=C(\N)c2ccccn2)c1 1.65 µM
CC(=O)N1N=C(c2ccc(C)cc2)CC1c1ccco1 (centres undefined) 16.5 µM
Clc1ccc(-c2nnc(N3CCOCC3)o2)cc1 18.5 µM
Cc1cc(Cl)c2oc(C(=O)N(C)CC3CCOCC3)c(C)c2c1 14.7 µM
COc1nc(-c2ccccc2)nnc1-c1ccccc1 1.17 µM
COC(=O)c1c(-c2cccnc2)csc1NC(=O)c1cc(C)on1 2.07 µM
Cc1ccc(Nc2cc(C)nc(-c3ccccc3)n2)cc1 7.36 µM
CCOC(=O)c1c(C)[nH]c(C(=O)OCc2ccccc2F)c1C 0.414 µM
COc1cccc([C@@H]2Oc3ccc(OC)cc3C(=O)[C@H]2OC(=O)NCc2ccc3c(c2)OCO3)c1 5.85 µM
COC(=O)c1ccc(N=NNc2ccc(C(=O)OC)cc2)cc1 0.208 µM
Cc1nc2cc(NC(=O)Nc3cccc4ccccc34)ccc2n1C 2.93 µM
COc1ccc(-c2csc(C3=C(O)CN(CCCN4CCCC4=O)C3=N)n2)cc1OC 16.5 µM
Cc1cc(C)c(C#N)c(SCc2cn3ccccc3n2)n1 18.5 µM
O=C(CC(Nc1ccc(F)cc1)C(=O)OCC(=O)c1cccs1)c1ccccc1 (centres undefined) 3.29 µM
CC(C)(CO)NC(=O)c1ccc2c(c1)C(=O)c1ccccc1-2 5.21 µM
CC(C)n1cc(/C=N/Nc2ccc(Cl)c(C(=O)O)c2)c2ccccc21 3.29 µM
CCOC(=O)C1CCCN(C(=O)CCc2nnc(-c3ccc(C(C)=O)s3)o2)C1 (centres undefined) 3.29 µM
CCOC(=O)c1c(C)oc2c1c(C(c1ccncc1)N1CCOCC1)c(O)c1ccccc12 (centres undefined) 16.5 µM
O=c1c2ccccc2nc(-c2ccccc2)n1Cc1ccccc1 14.7 µM
Cc1ccc2c(C)c(C(=O)N(C)C(C)c3ccon3)oc2c1C (centres undefined) 16.5 µM
Oc1cccc(-c2nc3ccc4ccccc4c3c3c2CCC3)c1 5.21 µM
Clc1ccc(-n2ncc3c(NCc4ccccn4)ncnc32)cc1 5.85 µM
Nc1c(C(=O)c2cccs2)sc2nsc(SCCN3CCCCC3)c12 4.14 µM
CC(C)(C)n1cnc2cc(NC(=O)c3cccs3)ccc21 1.65 µM
Cc1ccc(COc2ccc3c(c2)OCO3)cc1 3.69 µM
Clc1ccc(OCc2cn3ccccc3n2)c2ncccc12 6.56 µM
CCOc1cc(CNC(=O)c2ccc(NC(=O)c3nsc4ccccc34)cc2)ccc1OC 0.585 µM
CN(C)c1ccc(-c2ccc3c(=O)c4ccccc4n(C)c3c2)cn1 4.65 µM
O=C1/C(=C\c2cccs2)Sc2ccc3ccccc3c21 0.521 µM
Cn1c(C2=C(O)CN(Cc3ccccc3)C2=N)nc2ccccc21 14.7 µM
O=C(Nc1ccc(N2CCOCC2)cc1)c1nc2ccccc2s1 0.0826 µM
COc1ccc(NC(=O)c2cc(F)cc(F)c2)cc1Cl 9.27 µM
BrC(=C\c1ccccc1)/C=N/Nc1nc2ccccc2[nH]1 16.5 µM
O=C(O)c1ccc(/C=C/c2ccc3cccc(O)c3n2)cc1 4.14 µM
Cc1cccc(-c2noc(-c3cc(C(C)C)[nH]n3)n2)c1 0.464 µM
Cc1c(C(=O)NC2CCCCC2)oc2ccc(F)cc12 13.1 µM
Cc1ccc(C(=O)C(C)OC(=O)c2ccccc2[N+](=O)[O-])cc1 (centres undefined) 4.65 µM
Cc1ccc2c(CN(C)Cc3cccc(F)c3)cc(=O)oc2c1 13.1 µM
CCCCN(C(=O)Cc1cccs1)c1nnc(-c2cccnc2)s1 14.7 µM
Fc1ccccc1NC(=S)N/N=C/c1ccccc1Br 4.65 µM
CC(/C=N/NC(=O)Cc1cccs1)=C\c1ccccc1 6.56 µM
Cc1ccc(CNC(=O)c2ccc(NC(=O)c3nsc4ccccc34)cc2)cc1 1.65 µM
CCC(=O)Nc1ccc2nc(C3CC3)n(Cc3ccc(C(C)(C)C)cc3)c(=O)c2c1 0.185 µM
O=C(Nc1ccc2c(c1)ncn2-c1ccccc1)c1ccco1 2.33 µM
O=C(Nc1ccccc1)c1cc(-c2ccccc2Cl)no1 7.36 µM
N#Cc1ccccc1CSc1nnc(-c2ccc(Br)cc2)o1 0.414 µM
CCC(=O)Nc1nnc(/C=C/c2ccccc2)s1 13.1 µM
O=c1[nH]c(/C=C/c2ccc(Br)cc2)nc2ccccc12 0.369 µM
COCc1cc(C)nc2sc(C(=O)Nc3ccccc3O)c(N)c12 13.1 µM
